Among all 330,000 compounds or so, about 660 (0.2%) were called active.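 How the source made its calls: active means inhibition of at least 40% at 10 µM in the primary screen; inactive means the rest.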 For the sample, actives were picked, then their nearest neighbours and some compounds at random.
System: intestinal alkaline phosphatase [Mus musculus]
Assay: mouse intestinal phosphatase enzyme inhibition – biochemical, luminescence, uHTS, primary screen (AID 2806);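 further: plate controls were DMSO with enzyme for no effect and no enzyme wells for full effect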
Settings: purified mouse IAP, CDP-Star luminescence, 30 min; at 10 µM; active compounds read high

inhibition, inactive:
CCN(CC)P(=O)(C(NC(=O)OC)C(F)(F)C(F)(F)C(F)(F)C(F)F)N(CC)CC (configuration not stated) 1.2%, CCN(CC)S(=O)(=O)c1cc(C(=O)Nc2ccccn2)ccc1C 0.4%, CCOc1ccc(NS(=O)(=O)c2cc(C)c(C)cc2C)cc1 -7.7%, O=C1/C(=C\c2ccccc2Cl)SC(=S)N1CCC(=O)N1CCCc2ccccc21 23.1%, Cc1cc(C)c(C)c(S(=O)(=O)N[C@@H](C)C(=O)OC(C)C(=O)NC(N)=O)c1C (some centres not stated) -4.2%, CCOC(=O)c1cc(-c2ccccc2C)n(Cc2cc(C)no2)n1 -6.2%, N#CC(C(N)=O)=C1CCC2(CC1)OCCCCO2 -8.3%, O=C(CCC(=O)OCc1cccc(C(=O)Oc2ccccc2)c1)Nc1cccc2ccccc12 3.6%, Nc1ccccc1Sc1cc(Cl)nnc1Cl 2.3%, COc1ccc(OC)c(-c2csc(NC(=O)COC(=O)C3CC3)n2)c1 6.9%, CC(=O)Nc1c2c(nn1-c1cccc(C)c1)CSC2 9.8%, Cc1nn(C)c(C(=O)NNC(=S)NC2CCCCC2)c1Cl 16.2%, CCc1sc(C(=O)N2CCN(CC(=O)Nc3cccc(F)c3)CC2)cc1C 6.1%, CC(=O)N1c2ccc(S(=O)(=O)N3CCC(C(=O)NC4CCCC(C)C4C)CC3)cc2CC1C (configuration not stated) -23.1%, COC(=O)c1cc(NC(=O)c2nn(C)c(=O)c3ccccc23)cc(C(=O)OC)c1 -11.6%, O=C(COC(=O)c1cnccn1)Nc1ccc(Cl)cc1C(F)(F)F 4.7%, Cc1ccc(N2C(=O)c3ccccc3C2(O)c2ncc[nH]2)cc1 (configuration not stated) -9%, Cc1cccc(NC(=O)c2cc(S(=O)(=O)N3CCC4(CC3)OCCO4)ccc2F)c1 2.1%, CCOc1ccc(N2C(=O)CN(c3cccc4ccccc34)C2=S)cc1 -14.2%, CCC(=O)Nc1ccc(-c2ccc(N3CCCCC3)nn2)cc1 6.7%, COc1ccc(CNC(=O)C2CCCC2)cc1 4.3%, O=C(Nc1nnc(SCc2ccccc2Cl)s1)c1cccc([N+](=O)[O-])c1 22.8%, COc1ccc(OC)c(-c2csc(NC(=O)C3=NNC(=O)CC3)n2)c1 11.3%, COc1ccc(N(Cc2ccc(N(C)C)cc2)C(=O)c2ccc(S(C)(=O)=O)cc2)cc1 3.6%, COC(C[C@@H]1O[C@@H]1C(=O)[C@@H](C)OCc1ccccc1)OC 2.7%, CN(CC(=O)NNC(=O)CNC(=O)c1ccccc1Cl)S(=O)(=O)c1ccc(Cl)cc1 -5.3%, Cc1ccc(-c2nnn(CC(=O)N(CCO)C(C(=O)NC(C)(C)C)c3ccncc3)n2)cc1 (configuration not stated) -1.3%, NC(=O)NC(=O)CSc1nc2cc([N+](=O)[O-])ccc2n1-c1cccc(C(F)(F)F)c1 14.7%, COC(=O)c1ccc(CNC(=O)C2CCC(=O)N(Cc3cccc(F)c3)C2)cc1 (configuration not stated) 2.3%, Cn1c2c(c(=O)n(C)c1=O)C1c3ccccc3OCC1C(C)(C)O2 (configuration not stated) 8.7%, COc1cccc2[nH]c(C(=O)NCCc3ccccc3)cc12 -19.5%, O=[N+]([O-])/C(N=Nc1ccccc1)=N\Nc1ccccc1 -0.1%, COc1ccc(OCCCC(=O)OC(C)C(=O)Nc2ccccc2[N+](=O)[O-])cc1 (configuration not stated) 1.5%, S=c1[nH]nc2c3c4c(sc3ncn12)CCCC4 12.3%, O=C(CNS(=O)(=O)c1ccc2c(c1)OCCCO2)N1CCN(c2ccc(F)cc2)CC1 -6.2%, CC(=O)c1c(C)[nH]c(C(=O)NCc2ccc(C)cc2)c1C -23.4%, CCOc1ccc2nc(Cl)c(C3CC(c4ccccc4)=NN3C(=O)c3cccs3)cc2c1 (configuration not stated) 13.7%, COc1ccc(N2CCN(S(=O)(=O)c3cc4c5c(c3)C(C)C(=O)N5CCC4)CC2)cc1 (configuration not stated) -7.1%, CN1CCCc2cc(C#N)c(=O)[nH]c21 5.2%, Cn1cnc([N+](=O)[O-])c1Sc1n[nH]c(N)n1 7.9%

inhibition, active:
O=C(CCCN1C(=O)/C(=C/c2ccco2)SC1=S)Nc1ccccc1 47.8%, c1ccc(CSc2nnc(-c3ccco3)c(-c3ccco3)n2)cc1 49%

— PubChem BioAssay AID2806 (Sanford-Burnham Center for Chemical Genomics, 2010)
